Compound activity (PubChem)
Beta apoptosis: inhibitors of cytokine-induced beta cell apoptosis, primary screen, luminescence. protection from apoptosis, % (no concentration beside the values). hit rate 0.8% among 300,000. INS-1E cytokine-induced death, ATP luminescence, 48 h; percent of positive-control rescue, neutral wells zero. AID 435005, 2010;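 active = Every replicate reaches about 75%, or at least half do and their mean reaches it too, limit read from the data; inconclusive = At least half of replicates reach the limit but their mean does not; inactive = Under half of replicates reach the limit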;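 also: higher means more ATP so stronger rescue from cytokine killing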
Calb FLC: C. albicans growth inhibition with fluconazole, primary screen, CaCi-2 strain, Alamar Blue fluorescence. C. albicans CaCi-2 (fluconazole-resistant clinical isolate) + fluconazole, 48 h. hit rate 0.57% among 300,000. growth inhibition, % (no concentration beside the values). AID 1979, 2009;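 active = growth inhibition above about 58% in most replicates, limit read from the data, passing the limit was not always enough; inconclusive = exactly half the replicates above a set limit; inactive = most replicates below a set limit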;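 also: all wells also contain fluconazole at 8 µg/ml as a sub-toxic cotreatment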
MPTP inh: mitochondrial permeability transition pore inhibitors, primary screen, biochemical, isolated mouse mitochondria, absorbance | Ca2+ swelling absorbance, 30 min | inhibition, % at 10 µM | hit rate 1.4% among 360,000;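 active = inhibition of 50% or more, scaled per plate between neutral and stimulator controls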
CSC inhib: cancer stem cell viability inhibitors, primary screen, luminescence; inhibition, % at 7.5 µM; hit rate 1.1% among 300,000; cancer stem cell-like cells viability; in the data active = inhibition above about 75%; inconclusive = no clear call, values can overlap the other calls; tested in HMLE shEcad cells
Mdm2-MdmX inh: inhibitors of human Mdm2-MdmX association, primary screen, cell-based, luminescence, split luciferase, SaOS-2, uHTS. Protein Mdm4 (Homo sapiens) + E3 ubiquitin-protein ligase Mdm2 (Homo sapiens), …. SaOS-2 split-luciferase Mdm2/MdmX complementation. inhibition, % at 8 µM. hit rate 3% among 330,000. AID 485346, 2010;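 active = inhibition of at least 50% at 8 µM in the primary screen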
Target sequence (O15151 whole entry, looked up): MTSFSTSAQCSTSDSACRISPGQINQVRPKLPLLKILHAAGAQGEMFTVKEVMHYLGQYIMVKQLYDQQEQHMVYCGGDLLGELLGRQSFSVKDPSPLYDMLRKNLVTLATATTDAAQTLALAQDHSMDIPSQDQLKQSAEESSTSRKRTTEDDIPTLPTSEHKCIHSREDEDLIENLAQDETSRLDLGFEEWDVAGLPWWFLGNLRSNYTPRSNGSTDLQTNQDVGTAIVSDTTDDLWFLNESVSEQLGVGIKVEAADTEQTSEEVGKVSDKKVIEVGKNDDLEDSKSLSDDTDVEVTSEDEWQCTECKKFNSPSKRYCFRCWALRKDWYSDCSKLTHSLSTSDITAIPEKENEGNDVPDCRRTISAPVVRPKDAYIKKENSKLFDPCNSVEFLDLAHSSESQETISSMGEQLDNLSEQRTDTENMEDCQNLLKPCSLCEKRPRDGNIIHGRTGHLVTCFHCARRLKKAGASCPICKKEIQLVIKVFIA
Target sequence (Q00987 whole entry, looked up): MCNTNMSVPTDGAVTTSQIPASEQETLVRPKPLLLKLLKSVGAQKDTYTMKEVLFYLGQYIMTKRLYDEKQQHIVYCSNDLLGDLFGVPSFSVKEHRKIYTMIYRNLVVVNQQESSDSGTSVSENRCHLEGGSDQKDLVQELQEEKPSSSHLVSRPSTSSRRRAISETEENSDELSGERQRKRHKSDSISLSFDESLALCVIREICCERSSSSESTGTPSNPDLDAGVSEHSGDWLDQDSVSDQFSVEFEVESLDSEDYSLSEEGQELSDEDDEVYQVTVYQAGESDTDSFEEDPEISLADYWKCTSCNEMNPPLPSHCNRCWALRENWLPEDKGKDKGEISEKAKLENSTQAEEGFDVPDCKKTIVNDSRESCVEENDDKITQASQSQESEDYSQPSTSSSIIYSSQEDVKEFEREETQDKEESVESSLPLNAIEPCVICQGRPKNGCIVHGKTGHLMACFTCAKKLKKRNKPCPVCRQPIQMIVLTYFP
Mdm2-MdmX conf: Mdm2-MdmX complex disruptors, retested hits, confirmation, luminescence, single concentration. shares compounds with Mdm2-MdmX inh. Mdm2-MdmX binding, luminescent assay. inhibition, % at 8 µM. hit rate 55% among 10,000. AID 489028, 2010; in the data active = inhibition above about 40%
FLuc counter: full-length luciferase signal inhibition, confirmation, counter-screen for Mdm2/MdmX interaction inhibitor project, cell-based, single concentration, SaOS-2. shares compounds with Mdm2-MdmX inh. SaOS-2 full-length luciferase counterscreen, luminescence. inhibition, % at 8 µM. hit rate 77% among 6,200;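 active = mean inhibition at 8 µM reaching about 37%, which flags the compound as non-specific, limit read from the data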;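 also: p53-null SaOS-2 cells with luciferase driven by a doxycycline-inducible promoter; compound on cells about two nights before reading with doxycycline added after day one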
A number is an active result; – = inactive; ? = inconclusive; · = no result given. Only some compounds are listed: those with a hit (about 4.8% of all), similar ones and a draw of the others.

SMILES	Beta apoptosis	Calb FLC	MPTP inh	CSC inhib	Mdm2-MdmX inh	Mdm2-MdmX conf	FLuc counter
COc1ccc(Nc2c(CCc3ccccc3)nc3nc(C)cc(C)n23)cc1	·	·	–	·	·	·	·
CCc1nc2ccc(C(=O)Nc3cccc(NS(C)(=O)=O)c3)cn2c1N(CC)CCOC	·	·	–	·	·	·	·
O=C(Cc1ccccc1)N/N=C/c1cc(Br)cc(Cl)c1O	·	114	–	–	59	68	–
CCCOc1ccc(/C=N/Nc2cc(N3CCOCC3)ncn2)c(O)c1	91	–	–	98	73	81	–
CC(=O)Oc1ccc(N2C(=O)c3cccc4c([N+](=O)[O-])ccc(c34)C2=O)cc1	·	–	–	–	70.0	–	·
COc1ccc(CNc2ccc([N+](=O)[O-])cc2C)cc1	–	–	–	–	–	·	·
O=c1[nH]c(=O)n(Cc2ccccc2)c2nc(-c3ccco3)cc(C(F)(F)F)c12	–	–	–	–	53	–	·
Brc1ccccc1-c1nnc2sc(-c3ccc4c(c3)OCCO4)nn12	–	–	–	–	51	62	61
Cc1cc([N+](=O)[O-])nn1CC(=O)N/N=C/c1ccccc1Br	–	–	–	–	–	·	·
Cc1cc(NCC(=O)Nc2ccc(C)c(S(=O)(=O)N3CCOCC3)c2)ccc1Br	·	·	–	·	·	·	·
CC(=O)N1c2ccc(S(=O)(=O)N(C)CC(=O)NC(C)c3ccccc3)cc2CC1C (configuration not stated)	–	–	–	–	–	·	·
CCOC(=O)C1=C(Nc2ccccc2)CC(C)(O)C(C(=O)OCC)C1c1ccccc1 (configuration not stated)	–	–	–	–	–	·	·
Cc1ccc(S(=O)(=O)/N=C2\C=C(Nc3cccc(C(=O)O)c3)C(=O)c3ccccc32)cc1	–	–	–	·	–	·	·
O=S(=O)(Cc1ccccc1)c1cnc2ccccc2n1	–	–	–	–	59	–	·
O=C(CCl)NCc1c(Cl)cccc1-n1cccc1	–	–	–	–	56.0	40.9	–
CCCCCCOC(=O)C(C#N)c1nc2ccccc2nc1N1CCN(CC)CC1 (configuration not stated)	–	–	–	–	59.7	–	69.7
CC(C)[C@H](NC(=O)OC(C)(C)C)c1cc(C(=O)NCCc2c[nH]c3ccccc23)c(N)s1	·	·	–	·	·	·	·
CCN1/C(=C2\SC(=S)N(Cc3ccccc3)C2=O)Sc2ccccc21	–	–	–	–	–	·	·
Cc1ccc(-c2nnc(Sc3nc4ccccc4o3)c3ccccc23)cc1	–	–	–	?	52.9	–	·
CCN(CC)c1ccc(C(=O)OCc2c(C)noc2C)cc1	–	–	–	–	–	·	·
Cn1cc(C(=O)N/N=C/c2ccc(Br)c([N+](=O)[O-])c2)c2ccccc21	–	–	–	–	51	–	·
Cc1ccc(C)c(N2CCN(S(=O)(=O)c3c(C)noc3/C=C/N(C)C)CC2)c1	–	–	–	–	56	–	·
COc1ccc2c(C)nc(Nc3nc(-c4ccccc4)cc(=O)[nH]3)nc2c1	–	–	–	107	73	–	·
CC(=O)Nc1cccc(C(=O)OC(C)C(=O)N2CCc3ccccc32)c1 (configuration not stated)	–	–	–	–	–	·	·
CC(C)(C)c1ccc(-c2nc(N)nc(N)n2)cc1	–	–	–	–	–	·	·
SMILES	Beta apoptosis	Calb FLC	MPTP inh	CSC inhib	Mdm2-MdmX inh	Mdm2-MdmX conf	FLuc counter
CCn1c(=O)cc(OCC(=O)Nc2ccccc2N2CCN(C)CC2)c2ccccc21	–	–	–	·	50	–	·
COCc1ccc(-c2c(-c3cccc(OC)c3)sc3ccc(OC)cc23)cc1	–	·	–	–	–	·	·
COC(=O)c1ccc(C(NC(=O)OCc2ccccc2)/C(F)=C/[C@@H](C)C(=O)NCc2ccc(OC)c(OC)c2)cc1 (some centres not stated)	–	·	–	–	89	–	·
COc1cc(C2C(C#N)=C(N)Oc3cc(O)ccc32)cc(OC)c1OC (configuration not stated)	–	–	–	–	64.7	66.8	66.7
FC(F)(F)c1cc(Cl)c2nc(-c3ccco3)c(Cc3ccccc3C(F)(F)F)n2c1	·	·	–	·	·	·	·
CC1CCCN(CC(=O)Nc2cc(S(=O)(=O)N3CCOCC3)ccc2N2CCCC2)C1 (configuration not stated)	–	·	–	·	–	·	·
COC(=O)[C@@]12C[C@@H](CC(=O)NCc3cccs3)C(=O)N(Cc3ccco3)C1=CCC(C)(C)C2	·	·	–	·	·	·	·
CC(CC(=O)Nc1ccc2c(c1)c(=O)n(C)n2-c1ccc2ccccc2c1)C(F)(F)F (configuration not stated)	·	·	–	·	·	·	·
O=C(CCCN1C(=O)/C(=C\c2ccco2)SC1=S)Nc1ccc2ccccc2c1	–	–	–	86	60	–	98
Cc1c(N=C2N=C(NC(=O)c3cccs3)c3ccccc32)c(=O)n(-c2ccccc2)n1C	–	–	–	–	78	–	·
CCOC(=O)C1=C(C)OC(N)=C(C#N)C1c1cc(OC)c2c(c1)OCO2 (configuration not stated)	–	–	–	–	–	·	·
COc1cc(-c2noc(C)c2/C=C/c2cccc([N+](=O)[O-])c2)cc(OC)c1OC	–	–	–	–	79	75	84
Cn1c(NCc2cccnc2)nc2cc(-c3cccc(C(=O)NCCO)c3)sc2c1=O	·	·	–	·	·	·	·
CCCN1CCN(c2ncnc3scc(C4COc5ccccc5O4)c23)CC1 (configuration not stated)	–	–	–	–	–	·	·
Cc1ccccc1NC(=O)COC(=O)c1ccc(S(C)(=O)=O)c([N+](=O)[O-])c1	–	?	–	–	55	–	·
COc1ccc2c(c1)C(=O)N(Cc1ccccc1)C(=O)C2(C)C	–	–	–	–	–	·	·
CC[C@]12c3[nH]c4ccc(Cl)cc4c3CCN1C(=O)[C@@H](CC(=O)NCC13CC4CC(CC(C4)C1)C3)C[C@@H]2C(=O)N1CCN(C(=O)c2ccco2)CC1	·	·	–	·	87	41	38
Cc1ccc(C)c2sc(NC(=O)c3nc4ccccc4s3)nc12	–	–	–	–	58	–	·
O=C(NCC1CCCO1)c1ccc2c(=O)n(Cc3ccc(Cl)cc3)c(=S)[nH]c2c1 (configuration not stated)	–	–	–	–	55.7	–	·
CCC(=O)N1CCN(c2ccc(NC(=O)c3cc4ccccc4o3)cc2Cl)CC1	–	–	–	–	82	–	·
COc1ccc(CCNS(=O)(=O)c2ccc(N3CCCC3=O)cc2)cc1	–	–	–	–	–	·	·
COc1ccc(CNC(=O)CCCNC(=O)c2ccc(Cl)cc2)cc1OC	–	–	–	–	–	·	·
